Assay results: ChEMBL document CHEMBL3988442, “University of Dundee, Small-Polar-MMV Screening Library” (2021)
Screen size: about 48,000 compounds; about 13,000 (27%) showed an effect of 50% or more. Some of the results follow.

What follows are compounds tested on Wolbachia pipientis (assay: Anti-Wolbachia Cell-Based Screen). Conditions: 5 µM.
Assay type: functional
Set-up: scale not given: in the data most compounds retested in dose-response had high values
With COc1cccc(OCC(=O)NS(=O)(=O)c2ccc(C)s2)c1 the “Percent Effect” value was 7.75%. In the case of CS(=O)(=O)N1CCO[C@@H]2CN(C(=O)COC3CCCC3)C[C@@H]2C1, the “Percent Effect” value is reported as -4.785%. In the case of Cc1ccc(NCc2cn3c(n2)CN(Cc2ccc(C)o2)CC3)nn1.O=C(O)C(F)(F)F.O=C(O)C(F)(F)F, the “Percent Effect” value is reported as -14.5%. In the case of CC(C)(C)N1CC(c2ncc(-c3ccc4c(c3)OCCO4)[nH]2)CC1=O (centres undefined), the “Percent Effect” value is reported as -4.995%. For CCc1cn[nH]c1C1CCCN(C(=O)c2ncoc2C(C)C)C1 (centres undefined), the “Percent Effect” value was 0.179%. COc1ccc(S(=O)(=O)Cc2cc(C)on2)cc1 was tested, and the “Percent Effect” value was 3.84%. In the case of Cc1noc([C@@H]2C[C@H]3OCC[C@H]3N(S(=O)(=O)c3ccccc3)C2)n1, the “Percent Effect” value is reported as 116%. With Cn1cc(C(=O)N2CC[C@H](N3CCOCC3)[C@H](CCCO)C2)cn1 the “Percent Effect” value was -10.44%. In the case of CC1CCN(c2cc(-n3cnc(C(=O)N4CCSCC4)c3)ncn2)CC1, the “Percent Effect” value is reported as 13.65%. For CS(=O)(=O)c1ncc(CN2CCN3CCCC3C2)n1CC1CCCCC1 (centres undefined), the “Percent Effect” value was 0.5285%. In the case of Cc1cc(-c2cnc(NC3CCCC3)nc2-c2ccoc2)on1, the “Percent Effect” value is reported as 77.66%. In the case of Cc1cc(C2CCCN2CC(=O)N(CCC#N)c2ccccc2F)on1 (centres undefined), the “Percent Effect” value is reported as 6%. In the case of Cc1noc(C)c1CNC(=O)N1CCC(OCC2CC2)CC1, the “Percent Effect” value is reported as 12.01%. For CC(C)Nc1ncnc2c1CCN(C(=O)NCc1cccc(F)c1)CC2, the “Percent Effect” value was 86.35%. With COc1cccc(CNC(=O)CCOc2ccccc2C)c1 the “Percent Effect” value was 9.384%. In the case of COC1CCN(CCNc2ncc(Br)cc2C)CC1, the “Percent Effect” value is reported as 16.05%. In the case of COc1ccc(SC(C)C(=O)N2CCC(C(N)=O)CC2)cc1 (centres undefined), the “Percent Effect” value is reported as -1.042%. For CCn1cnc(NC(=O)N2CCC(c3ccc(Cl)cc3)C2)n1 (centres undefined), the “Percent Effect” value was -2.672%. Cc1nnc(CN2CCN(C)C3(CCC(=O)N(CCO)CC3)C2)s1 (centres undefined) was tested, and the “Percent Effect” value was 5.792%. In the case of O=C(Nc1ccccc1F)N(CCO)CCOCC(F)(F)F, the “Percent Effect” value is reported as -14.38%. With c1ccc(CSc2nnc(C3CC3)s2)nc1 the “Percent Effect” value was -7.286%. In the case of CC(C)c1cccc(-n2cc(O)c(C(N)=O)n2)c1, the “Percent Effect” value is reported as -1.55%. For CCc1nc(CNCC2(C(N)=O)CCOCC2)cs1, the “Percent Effect” value was 1.973%. For Cc1ccc(CNC(=O)Nc2nncs2)n1C, the “Percent Effect” value was -4.226%. In the case of O=C(N1CCCCC1)N1CCCC1c1nnc2n1CCNC2 (centres undefined), the “Percent Effect” value is reported as 113%. With O=C(C1CCC1)N1CCCC1c1nnc2n1CCCCC2 (centres undefined) the “Percent Effect” value was -4.579%. With Cc1csc(C2(NCCC(=O)N3CCOCC3)CCCC2)n1 the “Percent Effect” value was -0.7458%. With CC(O)CNC(=O)NCc1ccc(N2CCNC(=O)C2)cc1 (centres undefined) the “Percent Effect” value was -1.608%. With O=C(NCC(O)c1ccc(F)c(F)c1)c1cccnc1OCC(F)(F)F (centres undefined) the “Percent Effect” value was 8.161%. For COC(=O)CN(C(=O)c1ccoc1)c1cccc(F)c1, the “Percent Effect” value was 2.098%. In the case of O=C(c1ccccc1)N1CCCN(C(=O)c2ncncc2Cl)CC1, the “Percent Effect” value is reported as 22.3%. Cc1cccc(OCCCN2CCC(N(C)Cc3noc(C)n3)C2)c1 (centres undefined) was tested, and the “Percent Effect” value was 112.7%. In the case of COC(=O)c1ccc(NC(=O)[C@@H]2CCCN2C(=O)c2ccco2)s1, the “Percent Effect” value is reported as -1.409%. With Cc1nc(C)n(C2CCCN(C(=O)CCCc3ccccn3)C2)n1 (centres undefined) the “Percent Effect” value was 81.77%. With CN(C)S(=O)(=O)CCNc1ncc2c(n1)CCN2c1ccccc1 the “Percent Effect” value was -5.162%. For CC(NC(=O)C1CCCC1)c1nncn1C(C)C (centres undefined), the “Percent Effect” value was 0%. In the case of O=C(N1CCCC1)N1CC[C@H]2OCC[C@@]2(COc2ncccc2F)C1.O=C(O)C(F)(F)F, the “Percent Effect” value is reported as -10.69%. For Cc1ccc(C(C(=O)NCCc2nc(C)cc(C)n2)N(C)C)cc1 (centres undefined), the “Percent Effect” value was 11.55%. With Cc1nc(Nc2ccccn2)cc(C2CCCN2Cc2ncc[nH]2)n1 (centres undefined) the “Percent Effect” value was 129.4%. With Cc1noc(C)c1C(=O)N1CCSc2ccc(Cl)cc21 the “Percent Effect” value was 93.15%. For Cc1ccc(C(=O)N(C)Cc2ccc(Br)s2)c(=O)[nH]1, the “Percent Effect” value was 139.4%. For Cc1nccn1-c1ccc(N2CCC(NC(C)CC(C)C)CC2)cc1 (centres undefined), the “Percent Effect” value was 16.66%. In the case of COc1cccc([C@@]2(O)CC[C@@H]3CN(C(=O)c4cn(C)nc4C)C[C@@H]32)c1, the “Percent Effect” value is reported as 91.14%. Cc1n[nH]c(C2CN(C(=O)c3ccc(=O)n(C)c3)CCO2)n1 (centres undefined) was tested, and the “Percent Effect” value was -1.43%. In the case of Cc1ccc(F)c2c1CCCN2CC(=O)NC1CCS(=O)(=O)C1 (centres undefined), the “Percent Effect” value is reported as 90.32%. In the case of COc1cccc(CNC(=O)CCNS(=O)(=O)c2ccc(C)cc2)c1, the “Percent Effect” value is reported as 91.68%. For COc1ccc(-c2cc(CNc3ncnc4c3CCNCC4)no2)cc1, the “Percent Effect” value was 113.1%. Cl.Nc1nc(Nc2ccccc2)cc(N2CCNCC2)n1 was tested, and the “Percent Effect” value was 122.8%. In the case of Cc1nnc(CN2CCC3(CCC(=O)N([C@H]4CC[C@H](O)CC4)C3)CC2)o1, the “Percent Effect” value is reported as 5.383%. For Cc1nc(C)n(CC(C)C(=O)N2CCC(NS(C)(=O)=O)CC2)n1 (centres undefined), the “Percent Effect” value was -0.2261%. In the case of COC1CCN(CCNC(=O)NC(C)c2cccc(Cl)c2)CC1 (centres undefined), the “Percent Effect” value is reported as 14.59%. For CSc1ncccc1C(=O)NCCC(O)c1cc(C)oc1C (centres undefined), the “Percent Effect” value was -1.719%. For COCCN(CCOC)C(=O)c1cc(F)cc2[nH]cnc12, the “Percent Effect” value was 18.56%. With CC(C)c1nnc2n1CCN(C(=O)CN(C)Cc1ccccc1)C2 the “Percent Effect” value was 95.98%. With CCCc1nc(CN(CC)C(=O)c2ccc3c(c2)nnn3C)no1 the “Percent Effect” value was 9.755%. In the case of CC1c2ncc(Cn3cccn3)n2CCN1c1ncccn1.O=C(O)C(F)(F)F (centres undefined), the “Percent Effect” value is reported as 86.74%. In the case of Cc1nc(CN(C)C2CCN(Cc3ccc4c(c3)CCC4)C2)no1 (centres undefined), the “Percent Effect” value is reported as 94.75%. CCc1nccn1C1CCCN(C(=O)c2ccc(N(C)C)nn2)C1 (centres undefined) was tested, and the “Percent Effect” value was 8.431%. In the case of Cl.Nc1nc(C(=O)NCC2CCC3(CCNCC3)CO2)cs1 (centres undefined), the “Percent Effect” value is reported as -0.4275%. In the case of O=C(CCc1cccs1)N1CCCC(N2CCNC2=O)C1 (centres undefined), the “Percent Effect” value is reported as 103.5%. With Cc1ccc(C(=O)NCCN2CCOCC2)cc1N(C)S(C)(=O)=O the “Percent Effect” value was -26.4%. In the case of COc1c(CNCc2cccc(CN(C)C)c2)c(C)nn1C.Cl, the “Percent Effect” value is reported as -1.675%. For CN(Cc1nnc(C2CC2)n1C)C1CCN(Cc2ccncc2)C1 (centres undefined), the “Percent Effect” value was 97.4%. For N#Cc1cccc(N2CCC3(CCC(=O)N(CC4CCCO4)C3)CC2)n1 (centres undefined), the “Percent Effect” value was -19.35%. With Cn1ccc(C(=O)N2CCN(c3ncccn3)CC2)cc1=O the “Percent Effect” value was -7.771%. For CC(=O)N1CCO[C@@H]2CN(C(=O)c3ccc4ccccc4c3)CC[C@@H]2C1, the “Percent Effect” value was 3.224%. For O=C(Nc1ccccc1)N1C[C@H]2C[C@H](C(=O)N3CCCC3)[C@@H](C1)O2, the “Percent Effect” value was 100.5%. CO[C@@H]1CCN(c2nnc(C)s2)C[C@@H]1Cc1cccc(C)c1.O=C(O)C(F)(F)F was tested, and the “Percent Effect” value was 98.33%. With COCCN(CCOC)c1ncccc1I the “Percent Effect” value was 19.77%. Cc1ccc2oc([C@H]3CCN(Cc4ccccc4)C3)nc2c1 was tested, and the “Percent Effect” value was -4.088%. In the case of CN(CCC(O)c1ccccc1)c1cc(N2CCOCC2)ncn1 (centres undefined), the “Percent Effect” value is reported as 3.711%. For CCc1oc(C(=O)NCCNS(C)(=O)=O)cc1CN1CCCC1, the “Percent Effect” value was 20.77%. COCCC(=O)N1CCC2(CN(Cc3cccc(Cl)c3)C2)C1 was tested, and the “Percent Effect” value was 20.7%. For CC1CN(C(=O)Nc2cc(C(F)(F)F)c[nH]c2=O)CCO1 (centres undefined), the “Percent Effect” value was 83.43%. CC1CCCN(C(=O)CCc2cccnc2)C1 (centres undefined) was tested, and the “Percent Effect” value was -4.583%. CCN(Cc1ccoc1)C(C(N)=O)c1ccc(C#N)cc1 (centres undefined) was tested, and the “Percent Effect” value was 0.4454%. With CCc1nccn1C1CCCN(C(=O)c2cnn(C)c2C2CC2)C1 (centres undefined) the “Percent Effect” value was 0.8841%. With CC(CCS(C)(=O)=O)NC(=O)NCc1ccc2ccccc2c1 (centres undefined) the “Percent Effect” value was -7.499%. With CNc1cncc(C2CCCN2Cc2c[nH]cn2)n1 (centres undefined) the “Percent Effect” value was -2.81%. With Cc1ccc(C)c(-n2cc(CN3CCOCC3)c(-c3ccccc3)n2)c1 the “Percent Effect” value was 9.149%. CC(C)n1cnc2c1C(C(=O)N1CCOCC1)N(CC1CC1)CC2.O=C(O)C(F)(F)F (centres undefined) was tested, and the “Percent Effect” value was -10.07%. CO[C@H]1CN(C(C)C)C[C@@H]1NC(=O)c1cc(COc2ccccc2)[nH]n1 was tested, and the “Percent Effect” value was -19.38%. With COCCN1CC2(CCCN(C(=O)NCCc3cccs3)C2)CCC1=O (centres undefined) the “Percent Effect” value was 2.041%. With CCc1ncc2c(n1)CN(C(=O)Cc1cc(OC)cc(OC)c1)C2 the “Percent Effect” value was -17.96%. In the case of COc1ccccc1NC(=O)CC(C)NCc1scnc1C (centres undefined), the “Percent Effect” value is reported as -14.83%. For Cl.Fc1ccccc1Cn1c(C2CCNCC2)cc2cccnc21, the “Percent Effect” value was 115.9%. With Cc1nnc([C@@]23CCO[C@@H]2CCN(Cc2ccc4c(c2)OCO4)C3)o1 the “Percent Effect” value was 107.4%. In the case of Cc1cccc(C(C(=O)NCc2nc(-c3cccnc3)no2)N(C)C)c1 (centres undefined), the “Percent Effect” value is reported as -3.627%. CC(C)NS(=O)(=O)c1cc(C(=O)O)cc(-c2ccccc2F)c1 was tested, and the “Percent Effect” value was 2.884%. CC(C)n1ccnc1C1CCN(C(=O)c2ccccc2N(C)C)CC1 was tested, and the “Percent Effect” value was -47.93%. In the case of Cc1noc(CCCC(=O)NC(C)c2ccccn2)n1 (centres undefined), the “Percent Effect” value is reported as -13.35%. In the case of Cc1nc(Cn2cnc3c(c(Br)nn3C)c2=O)cs1, the “Percent Effect” value is reported as -1.874%. Cn1cc(CC2CCN(C(=O)NCc3csc(C4CC4)n3)C2)cn1 (centres undefined) was tested, and the “Percent Effect” value was 102.9%. CN(C)c1cncc(C2CCCN(c3cnccn3)C2)n1 (centres undefined) was tested, and the “Percent Effect” value was 69.21%. For COc1c(CNCCNC(=O)c2ccc(C)cc2)c(C)nn1C, the “Percent Effect” value was -13.57%. O=S(=O)(c1cc2ccccc2o1)N1CCCC1 was tested, and the “Percent Effect” value was -2.177%. O=C1CCCN1CCc1noc(-c2ccc(Cl)cc2)n1 was tested, and the “Percent Effect” value was 5.135%. With CCc1ccc(C(=O)NC2CCN(c3ccn(C)n3)C2)o1 (centres undefined) the “Percent Effect” value was -10.19%. In the case of Cc1ncsc1C(=O)N1CC[C@@H]2[C@@H](CC1)OCCN2c1cccnc1, the “Percent Effect” value is reported as -15.36%.
